What all share (test): NCI-60 one-dose screen, 48 h (100 = growth as untreated, 0 = no growth, -100 = all killed)
What all share (settings): 10 µM unless noted

Experiment [1] relates to SR leukemia.
In experiment [2] the test system is RPMI-8226 leukemia.
Experiment [3] relates to OVCAR-8 ovarian.
Experiment [4] concerns OVCAR-5 ovarian.
Experiment [5] relates to OVCAR-4 ovarian.
Experiment [6] concerns SK-OV-3 ovarian.
Experiment [7] relates to IGROV1 ovarian.
Experiment [8] concerns OVCAR-3 ovarian.
In experiment [9] the test system is HS 578T breast.
The test system of experiment [10] is NCI/ADR-RES ovarian.
The test system of experiment [11] is T-47D breast.
For experiment [12], the system named is BT-549 breast.
Experiment [13] deals with MDA-MB-435 melanoma.
Experiment [14] concerns SW-620 colon.
In experiment [15] the test system is MCF7 breast.
Experiment [16] relates to HCT-116 colon.
Experiment [17] concerns HCC-2998 colon.
Experiment [18] concerns KM12 colon.
The subject of experiment [19] is MDA-MB-468 breast.

Each structure is given as a SMILES string. This is part of a sample that, as a whole, favours compounds with a hit. Of some 83,000 tested, about 20% had one in any assay.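 Values shown are percent growth following 48 h exposure of cells in 96-well plates to a single concentration of compound; below 10 was considered active.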 A number with no mark means an inactive call. The source made the active and inactive calls.

Take `COc1cc2oc(-c3cccc(C(=O)Nc4ccc(Cl)cc4)c3)cc(=O)c2c(OCCNC(=O)[C@H](CO)NC(=O)OC(C)(C)C)c1OC`: the growth in experiment [1] was 2.89% (active); in experiment [2] it was -39.9% (active); in experiment [3], 18.3%; in [4], 32%; in experiment [5], 36.4%; in experiment [6], 93.3%. Besides, the growth in [7] is 25.3%; in [8] it was 17.2%; in experiment [9] it was 26.5%; in experiment [10], 64.8%; in experiment [11], 29%; in [12] it was -52.3% (active). Further, the growth in experiment [13] was 3.55% (active); in [14], 33.7%; in experiment [15], 6.34% (active); in [16] it was 7.19% (active); in experiment [17], -7.27% (active); in experiment [18], 17.3%.
Take `COc1ccc(C2=NN(C(C)=O)C(c3ccc(OCc4ccc(Cl)cc4)c(OC)c3)C2)cc1OC` (centres undefined): the growth in experiment [1] is 52.4%; in experiment [2], 37%; in experiment [3] it was 43.5%; in [4] it was 79.8%; in [5], 29.4%; in experiment [6], 84.9%. Also, the growth was 49% in experiment [7]; 41.4% in experiment [8]; 56.3% in experiment [9]; 56.1% in experiment [10]; 10.2% in [11]; 33.8% in experiment [12]. Moreover, the growth in experiment [13] was 43%; in experiment [14] it was 61.2%; in [15], 20.1%; in [16] it was 35.3%; in [17] it was 83.4%; in experiment [18] it was 39%. Moreover, the growth in [19] was 31.1%.
As to `CCS(=O)(=O)N1CCCC(C(=O)Nc2nc3ccc(NC(=O)c4ccc(F)c(OC)c4F)cc3s2)C1` (centres undefined), the growth in experiment [1] was 27.8%; in experiment [2], 30.4%; in experiment [3], 57.7%; in [4], 101%; in experiment [5] it was 39.4%; in [6], 70.2%. The growth in experiment [7] was 80.9%; in experiment [8], 62.3%; in [9] it was 47.6%; in experiment [10], 52%; in [11], 7.96% (active); in experiment [12] it was 13.2%. Further, the growth is 53.8% in [13]; 88.7% in [14]; 30.1% in experiment [15]; 41% in [16]; 86.9% in [17]; 61.6% in [18].
Take `O=C1NC(=O)/C(=C/c2ccccc2OCc2cc3ccccc3nc2Cl)S1`: the growth is 105% in experiment [1]; 93.7% in experiment [2]; 68.4% in experiment [3]; 112% in experiment [4]; 88.2% in experiment [5]; 81.7% in [6]. The growth in [7] is 91.5%; in experiment [8], 71.7%; in experiment [9], 28.8%; in experiment [10], 87.6%; in experiment [11], 75.3%; in experiment [12], 78.7%. In addition, the growth in experiment [13] is 101%; in experiment [14], 109%; in experiment [15], 74.3%; in [16] it was 108%; in experiment [17], 114%; in experiment [18], 85.2%. Further, the growth in [19] was 80.6%.
Consider `Cn1cc(-c2nc(N)nnc2-c2c[nH]c3ccc(Br)cc23)c2cccnc21`, for which the growth in [1] was 29.1%; in [2], 45%; in experiment [3], 47.9%; in experiment [4], 80.3%; in [5] it was 71.1%; in experiment [6], 61.8%. Further, the growth is 46.2% in experiment [7]; 29.2% in [8]; 33.9% in experiment [9]; 78.7% in [10]; 62.5% in experiment [11]; 33.9% in experiment [12]. In addition, the growth in [13] was 12%; in experiment [14], 39.9%; in [15] it was 21.4%; in experiment [16] it was 21.2%; in experiment [17] it was 77%; in experiment [18], 33.9%. Moreover, in experiment [19], the growth was 44.6%.
Regarding `CC(=O)Nc1ccc(-n2cnc3ccc(-c4ccc(O)cc4)cc32)cc1`, the growth in experiment [1] was 15.8%; in [2] it was 38.9%; in experiment [3] it was 42.1%; in [4], 72.2%; in [5] it was 67.3%; in experiment [6], 66.8%. The growth in experiment [7] is 27.2%; in [8], 54.3%; in experiment [9], 8.57% (active); in experiment [10], 84.4%; in experiment [11], 47.9%; in experiment [12] it was 51.4%. The growth in experiment [13] is 44.7%; in experiment [14] it was 39.2%; in experiment [15] it was 10.6%; in [16] it was 20.2%; in experiment [17] it was 66.3%; in experiment [18] it was 17.8%.
Consider `Cn1cc(-c2nnc(N)nc2-c2c[nH]c3ccccc23)c2cccnc21`, for which the growth was 25.2% in experiment [1]; 43.5% in experiment [2]; 49.7% in experiment [3]; 77.8% in experiment [4]; 76.8% in experiment [5]; 64.6% in experiment [6]. Further, the growth in experiment [7] is 39.5%; in experiment [8] it was 25.9%; in experiment [9], 41.4%; in experiment [10], 76.3%; in experiment [11], 44.6%; in experiment [12], 34.7%. The growth in experiment [13] is -28.9% (active); in experiment [14] it was 16.5%; in [15], 22.5%; in experiment [16], 18.2%; in experiment [17], 81%; in experiment [18], 17.2%. The growth in experiment [19] was 33.4%.
As to `Nc1nc(C(F)(F)F)cs1`, the growth was 101% in [1]; 115% in experiment [2]; 105% in experiment [3]; 113% in experiment [4]; 108% in [5]; 101% in [6]. Besides, the growth in [7] is 107%; in [8] it was 108%; in experiment [9] it was 109%; in experiment [10] it was 104%; in experiment [11] it was 99.4%; in experiment [12], 114%. In addition, the growth in experiment [13] is 100%; in [14], 104%; in experiment [15], 93.2%; in experiment [16] it was 111%; in experiment [17], 105%; in experiment [18] it was 100%. Besides, in experiment [19], the growth is 101%.

(Values after PubChem BioAssay (NCI).)
